The record followed here is PubChem BioAssay (NCI).

Values joined by “and” are separate entries in the source; they are usually repeats but may differ in a detail not shown here. Equal values may be shown once. The panel holds about 83,000 compounds, 20% with a hit somewhere; the sample as a whole holds those more often.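 Cells were grown in 96-well plates and exposed to the test compound at a single concentration for 48 hours; results are reported as percent growth, with values below 10 considered active.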 A number with no mark means an inactive call. Active and inactive are the calls of the source.

One assay concerns HL-60(TB) leukemia. The experiment in a line: NCI-60 one-dose screen, 48 h (100 = growth as untreated, 0 = no growth, -100 = all killed). Conditions: 10 µM. The protocol: Growth inhibition of the HL-60(TB) human tumor cell line is measured as a screen for anti-cancer activity. Cells are grown in 96 well plates and exposed to the test compound for 48 hours. Compounds are tested at a single concentration, which is 10^-5 M for most compounds. The reported endpoint is percent growth (GI% or GIPRCNT), where numbers from 0 - 100% represent growth inhibition, and numbers from -100% - 0 represent cell death. For example, a value of 40 represents 60% growth inhibition. A value of 0 means no net growth occurred over the course of the experiment. A value of -40 indicates 40% of cells at the beginning of the experiment died by the end of the experiment. A value of -100 means all cells are dead at the end of the experiment.
NCI-60 Human Tumor Cell Lines Screen was performed using the standard one-dose NCI protocol, which is described in more detail at https://dtp.cancer.gov/discovery_development/nci-60/default.htm.
Compounds with GIPRCNT values below 10 were considered active. Activity score was based on GIPRCNT using the following formula: […]
Score is 0 for GIPRCNT values of 100 or above, 50 for GIPRCNT values of 0, and 100 for GIPRCNT values of -100.
As to `CC(=O)/C=C/c1ccc(OCc2ccc(C(C)(C)C)cc2)cc1`, the growth is 59.5%.

The assay is the same for the next values; noted with them: 10 µM unless noted.
`COc1cc(CN(CCC(O)N2CCCC2=O)Cc2ccc3c(c2)OCO3)cc(OC)c1OC` (stereo not given): the growth is 90.6%. Same read-out and setting: the value for `Clc1ccc(N/N=C/c2ccccn2)nc1` was -15.4% (active); that for `CC(=O)OCC(=O)[C@@]1(O)[C@H](C)C[C@H]2[C@@H]3C=C(C)C4=Cc5c(cnn5-c5ccc(F)cc5)C[C@]4(C)[C@H]3[C@@H](O)C[C@@]21C` was 16.3%. Still for that read-out and setting: the value for `CC[C@@]1(O)C(=O)OCc2c1cc1n(c2=O)Cc2c-1nc1ccccc1c2/C=N/OC(C)(C)C` was -29% (active).

As for `COc1ccc2cc(-c3ccc(NC(C)=O)c(=O)o3)ccc2c1`, the growth is 95.1%. Turning to `O=C1c2cc(I)ccc2Oc2cc([N+](=O)[O-])ccc2N1c1ccc(Cl)cc1F`, the growth was 55.9%. Still for that read-out and setting: next, `O=C1/C(=C\c2ccc3nccnc3c2)SC(=S)N1CCc1ccc(O)cc1`: 75.6%; `COc1cc(C(=O)n2nc(N3CCN(C)CC3)c3cc(N)ccc32)cc(OC)c1OC`: 1.68% (active); `COc1cc(-c2ccc(N=Nc3ccc4c(S(=O)(=O)O)ccc(N)c4c3O)c(OC)c2)ccc1N=Nc1ccc2c(S(=O)(=O)O)ccc(N)c2c1O`: 115%. On to `NC(=O)c1n[nH]n2c1nc(=O)c1c3c(sc12)CCCC3`, for which the growth was 99.9%.

In the case of `Fc1cc2c(cc1Cl)N(c1ncnc3ccc(-c4ccc5n[nH]nc5c4)cc13)CC2`, the growth was 69.3%. Same read-out and setting: the value for `COc1ccc(/C(C)=C(/c2ccc(OCCCN(C)C)cc2)c2ccc(OC(=O)Cc3ccccc3)cc2)cc1` was 72%; that for `CC(C)c1[nH]ncc1-c1nc2ccc3[nH]ncc3c2c2c1CCCC2` was 13.4%; that for `O=C(CNS(=O)(=O)Cc1ccccc1)NNc1ccccc1` was 18%. On the same count and under the same terms, the value for `Cc1nc(N2CCOCC2)sc1S(N)(=O)=O` was 97.4%.

Consider `Cc1nn(-c2nc3ccccc3s2)c(C)c1Oc1ccccc1O`, for which the growth is 60.3%.

Regarding `Cc1ccc2[nH]c3ccccc3c2c1`, the growth was 99.7%. Same read-out and setting: the value for `CCOCC(O)(c1ccc(Cl)cc1)c1ccc(Cl)cc1` was 106%; that for `COc1ccc(/C=C2/SC(=Nc3c(C)nn(-c4ccccc4)c3N)NC2=O)cc1` was 16.6%. The same measure, in the same setting: next, `O=C1c2cccnc2C(=O)c2c1c(C(=O)NCCCN1CCCCC1)c1ccccn21`: -29% (active); `CCNCc1ccncc1`: 95.8%. On the same count and under the same terms, next, `O=C(CCC(C(=O)c1ccccc1)c1ccccc1)c1ccccc1` (stereo not given): 28.1%. Regarding `O=S(=O)(Nc1ccc(Cl)c(C(F)(F)F)c1)c1ccc(-c2cnc(C3CC3)o2)cc1`, the growth was -38.6% (active). The same measure, in the same setting: the value for `COc1ccc(/C=C\c2cc(OC)c(OC)c(OC)c2)c(NS(=O)(=O)c2ccc(C(C)(C)C)cc2)c1O` was 6.05% (active); that for `S=C(S)N1CCCC1` was 114% and 110%. Still for that read-out and setting: the value for `CN1CCN(CCCOc2cccc3nc(Nc4ccc(Cl)c(F)c4)ccc23)CC1` was 61.9%. As to `CC1Cc2c(Cl)ncnc2N(C)c2ccc(F)cc21` (stereo not given), the growth is 91.6%. On the same count and under the same terms, next, `COc1ccc(/C=C/C(=O)c2ccc(Nc3ccnc4cc(Cl)ccc34)cc2)cc1`: 17.5%; `COc1ccc(S(=O)(=O)N2CCCCCC2)cc1NC(=O)c1[nH]c(C)c2c1CCCCC2=O`: 7.56% (active).

For `COc1cc(CNCCN2C(=O)c3ccc4c5c(ccc(c35)C2=O)C(=O)N(CCNCc2cc(OC)c(OC)c(OC)c2)C4=O)cc(OC)c1OC`, the growth was -48.7% (active).

As to `N#Cc1cccc(-c2c(-c3ccc4ccccc4c3)oc3ccccc3c2=O)c1`, the growth is 6.17% (active). As to `O=S(=O)(c1ccccc1)n1cc2c(c1)-c1nc(Nc3ncccn3)sc1CC2`, the growth is 66.2%. On the same count and under the same terms, the value for `CCC(=O)N1C/C(=C/c2ccc(Cl)cc2)C(=O)/C(=C/c2ccc(Cl)cc2)C1` was 4.88% (active); that for `COc1cc(NS(C)(=O)=O)ccc1Cc1c2ccccc2nc2ccccc12` was -2.45% (active); that for `CCCCC1C(=O)N(c2ccccc2)N(c2ccccc2)C1=O` was 102%. The same measure, in the same setting: next, `N#Cc1c2c(nn(-c3ccccc3)c1=O)C(O)=C([N+](=O)[O-])C(c1ccccc1)C2` (stereo not given): 58.5%; `Cc1cccc([N+](=O)[O-])c1Cl`: 115%; `O=[N+]([O-])c1ccc(/C=N\NC(=S)Nc2ccc(F)cc2)cc1`: 114% and 82.5%.

Still in this assay, the particulars now being: 100 µM.
With `CC(=O)/C=C/c1ccc(OCc2ccc(C(C)(C)C)cc2)cc1`, the growth is -32.4% (active).
